Assay results published in the supplement of paper PMC11417369.
Whole data set: some 25,000 sequences, median “ln(normalized median fluorescence intensity)” near 9.7, cut for the highest 2% near 11. Many of the other results were omitted from the sample, so the highest values are more common in it than they were.

What follows are sequences tested on PfAP2-HC AP2 domain (GST-tagged) (assay: gcPBM binding intensity (ln(normalized median fluorescence intensity)); higher = stronger DNA binding).
In short: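 GST-fused DNA-binding domains of P. falciparum, expressed in E. coli, were applied at about 25 μg on average for 1 h to an Agilent 4 × 180k array of primer-extended double-stranded 36-bp intergenic genomic probes and negative controls. Binding intensity is the highest Masliner-normalised natural-log median intensity across replicate spots of either probe orientation, measured with Alexa488 anti-GST antibody and a 488 nm scan.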

| Sequence | gcPBM binding intensity (ln) |
| --- | --- |
| AATAAGCTCACGTGTCGTACATTTTTTAAAACAACC [XGTACX_site4707] | 9.78 |
| TATATTTTTATAATAACACACGATATATGTTTAGGA [CACACA_site1283] | 9.63 |
| AAAAAAAACGGACACACACACATACCCATACATACA [CACACA_site5574] | 10.5 |
| ATTTACATAAATTGCATATATCGATGTAAATAAATA [CACACA_negctrl_site1150] | 9.5 |
| ATTTTAATATAAAATACACACTACTATTATAAATAT [CACACA_site4917] | 9.64 |
| AACACGCGCAGACACACACACACACCCACATATATA [CACACA_site2205] | 10.6 |
| AAAAAACAAAAAAAAAAAAAAATAATACAATATAAT [CACACA_negctrl_site1630] | 9.56 |
| AATATAAAAATGTTTACACACACACCCAAATATATT [CACACA_site2511] | 10.2 |
| AAAGGATACAGACACACACACACATATATATATATA [CACACA_site906] | 10.8 |
| AAAAAAGTTGTATTTGCACACATAAAAAAAAGATAT [CACACA_site3839] | 9.93 |
| AAAAAATACAGACACACACACACACGCATATAAATA [CACACA_site7644] | 10.8 |
| TATATTATATTATACATACACACCCATATAATATGT [CACACA_site869] | 10.1 |
| AAAGAAGGGAAACACACACACACACCCACAAAAAAA [CACACA_site3766] | 11.4 |
| AAATATAAACGGCACACACACAAAAAAAGAAAAAAA [CACACA_site649] | 11 |
| ATTCTCCATGTTTGATGTACTCATATGACGACGGAG [XGTACX_site4923] | 9.52 |
| CTTATAATATTACGGGTGCTATAAATACATTATATT | 9.72 |
| TTGTAGGTAAATATGTGTACGCATTATTATTCTTAA [XGTACX_site216] | 9.58 |
| CTTACCAAAAAACACACACACACAAAATATATAAAT [CACACA_site1870] | 11.2 |
| TTTTTAATTAACTTTGTAAACTTATATATATATATA [TGCATGCA_negctrl_site311] | 9.6 |
| AGTATACATATATATACACACACACCGATATATATA [CACACA_site8357] | 10.4 |
| TATATATATATATATATATATATTTTTATTATATAT [XGTACX_negctrl_site89] | 9.89 |
| AATAAATATAGGTACACACACAAATATGTACATATC [CACACA_site6976] | 10.2 |
| TTTCAATAATAAAAAACACACACAAAAAAAAATAAT [CACACA_site8905] | 11 |

| Sequence | gcPBM binding intensity (ln) |
| --- | --- |
| GAATAATATGGACATACACACATATACATACAGATA [CACACA_site5200] | 10.5 |
| CATACAGATGGACACACACACACACCCACAGACAAA [CACACA_site4431] | 10.5 |
| ATTTTTTTTTTTTTTTTTTTTTTTTGGAGAAAGAGA [CACACA_negctrl_site1119] | 8.98 |
| CTATTTCATAAACACACACACACAAACAAACATATA [CACACA_site8234] | 11.5 |
| AAAACACGCGGACACACACACACACCCACCCATATA [CACACA_site8688] | 11.6 |
| GAATACACCACGCACACACACTTGAGAAAAAATAAA [CACACA_site7747] | 10.3 |
| ATTTTATATACACTTTGTACTTATTTTATTCTTCTT [XGTACX_site4200] | 9.93 |
| GAAAGAATAAAATTTACACACATATATAAATACATA [CACACA_site5273] | 9.87 |
| TATATTATCAAAATGGTGCAATAATTTCTATATTAT [GTGCAC_site9772] | 9.49 |
| TACGTAGCCACACTAACACACACAAATATGCACAAT [CACACA_site8942] | 10.9 |
| ATTTTATTTTTTAAAGGTACAGTTACAGCTTATATA [XGTACX_site7513] | 9.51 |
| AATAACCACAGACACACACACATATAAATATAAATA [CACACA_site7631] | 10.9 |
| ATTATATATGTATGGTGTACTAAGAATATTTTTTTA [XGTACX_site1950] | 9.55 |
| ATTCATTCATATGTTACACACACACCCACCCATAAA [CACACA_site9066] | 10.1 |
| AGGATATGCGGACACACACACATATATATATATATA [CACACA_site5247] | 11 |
| TGTATATTTGTTGTTACACACATATATTTTTTTTTT [CACACA_site128] | 9.86 |
| CAGGCACTAATAAACACACACATATAAATATAAATA [CACACA_site6320] | 10.1 |
| TAAAACAGAATGAGGAGTACAAAAAGAAGAAAAGGG [XGTACX_site1246] | 9.83 |
| ATTTCACAGAGACACACACACAATATATTTCCTTTT [CACACA_site7773] | 10.3 |
| AAGAAAAGCATAGATGCACACATATATATATATATA [CACACA_site8675] | 10.5 |
| AACGATTTACATCACTGTACTAATGATATACCTCAT [XGTACX_site7463] | 9.85 |
| TTTATTTTGTTTTCTTGTACATAAATAATTACATAT [XGTACX_site4227] | 9.86 |
| CAAAATAATATATATACACACACACCGATATATATA [CACACA_site8082] | 10.8 |

| Sequence | gcPBM binding intensity (ln) |
| --- | --- |
| TTGTTAGAGTATATTGAAAGGATAACCTTTTTTTAT [XGTACX_negctrl_site122] | 9.43 |
| TATTAGATATAATATATACACACCAACGAACGAAGA [CACACA_site1134] | 10.1 |
| AGAAAAAAACAACATGCACACGCACCCACAAAAAAA [CACACA_site7908] | 10.4 |
| AATGATCAGATATACACACACACAAAAAAAAAAAAA [CACACA_site7806] | 10.4 |
| ACAAGAGAAAAAAATACACACAAGATAAAAATGTAT [CACACA_site607] | 9.95 |
| AATATTCATATGCAGGTGCATTAATTTTTATTAATT | 9.65 |
| TACAGACAGAAACACACACACACGCATAAAAAAAAA [CACACA_site1514] | 10.5 |
| GAAATAATTTCATATACACACATATACATACATACA [CACACA_site1358] | 9.95 |
| AAAGAAGGTAAACACACACACACACCGACAAAAAAA [CACACA_site9255] | 11.5 |
| AATAACCACGGACACACACACATATATATATATATA [CACACA_site5873] | 10.9 |
| AGCACATTATTCAAAAGTACAAATAGGTATTGTATA [XGTACX_site6107] | 9.59 |
| CATATAATATTTGAAACTATATATAAATATAAGGTA [TGCATGCA_negctrl_site19] | 9.52 |
| TATATTATTTATAGTAGTACATAAAATATAAATATT [XGTACX_site4417] | 9.48 |
| AAAATACACAGACACACACACATATAAATAAATATT [CACACA_site7871] | 10.8 |
| GGATATAACAGACACACACACACATATAAATATATT [CACACA_site7866] | 10.6 |
| GCAAAATAAAGAAGCACACAAAAATGAAATATATAT [CACACA_site3651] | 9.96 |
| TGTTAATTATAAATTTGTACTTATTTTTACAAAATA [XGTACX_site6598] | 9.48 |
| TAAATCCGTTTGATGGGTACATACATACATACATAT [XGTACX_site8889] | 9.73 |
| TATTAAACGAAACACACACACACACCCATATATAAA [CACACA_site759] | 11.5 |
| TGCAAGGAACAACACACACACACATAAATGTATATA [CACACA_site8149] | 11.4 |
| TTATAAATAAAAAATACACACATATATATATATATA [CACACA_site207] | 9.57 |
| ATATGTCACTTGTATACACACATATAGATTTCAATC [CACACA_site7519] | 9.94 |
| TAAAAGGATACATATACACACATATATATATATATA [CACACA_site2791] | 9.85 |

| Sequence | gcPBM binding intensity (ln) |
| --- | --- |
| TATAATTTAAAATACACACACATATATATAATATAT [CACACA_site2000] | 10.1 |
| CTAATCGTGCACAACTGTACATTTGTCAAGGGCAAT [XGTACX_site8662] | 9.62 |
| CATACACAGAAACACACACACATATATATATATATA [CACACA_site4519] | 10.2 |
| TACAAACACCCATATACACACAAAAAAAAAATAAAA [CACACA_site5421] | 9.94 |
| CATACTCACCAACACACACACACACCCATATAGAAT [CACACA_site592] | 11.1 |
| AAATATAAAGTGCACACACACAAAAAAAGAAAAAAA [CACACA_site6452] | 10.2 |
| CCCTTAATATAAAGCACACATATATATAATATATAT [CACACA_site4439] | 9.79 |
| AATAAATAAAAATGCACACAGTTAACATGTTGAATT [CACACA_site4795] | 10.2 |
| AAAAAAAAAAAAAACACACACATATATATATATATA [CACACA_site1891] | 10.4 |
| AGTATACACAAACACACACACACAAAAAAAAAAAAA [CACACA_site8036] | 10.7 |
| TATATTCTTTTAAACAGTACACACACACATATATAT [XGTACX_site1701] | 11.1 |
| TTATAGAGCTTATTCACACATACATATGTATTTATA [CACACA_site5775] | 9.87 |
| AAATTAATAAGTCACACACACATATATAATATATAT [CACACA_site799] | 10.4 |
| ATAAAACAAAGACACACACACATACACAAAAAAAAA [CACACA_site7752] | 10.5 |
| AAAAAAAAAAAAAACACACACATATAAATATAAATA [CACACA_site6972] | 10.4 |
| ACGTTTTATTTTTATTGTACTCACATTGAAATGAAT [XGTACX_site6094] | 10 |
| CAGGCGTGAAATATACGTACACACATTATTTATATT [XGTACX_site5337] | 9.94 |
| CGCGCACACGGACACACACACACACGGATATAAATA [CACACA_site7102] | 11.3 |
| AAAAAACAAAAACACACGCACACAAAAAAAAAAAAA [CACACA_site802] | 10.2 |
| AGATAAAAAAAGTACACACACACATATATATATATA [CACACA_site3072] | 10.4 |
